In ChEMBL document CHEMBL1961873, “Compounds: GSK PKIS; Assays: Nanosyn kinase panel” (2012):

Tests used:
[1] = target: Ribosomal protein S6 kinase alpha-6 (Homo sapiens) (UniProt Q9UK32); conditions: at 1 µM;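 note: each value is a mean inhibition of RSK4 from a GSK PKIS panel screen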
[2] = target: T1, Serine/threonine-protein kinase Sgk1 (Homo sapiens) (UniProt O00141); conditions: at 0.1 µM
T1 sequence (whole entry): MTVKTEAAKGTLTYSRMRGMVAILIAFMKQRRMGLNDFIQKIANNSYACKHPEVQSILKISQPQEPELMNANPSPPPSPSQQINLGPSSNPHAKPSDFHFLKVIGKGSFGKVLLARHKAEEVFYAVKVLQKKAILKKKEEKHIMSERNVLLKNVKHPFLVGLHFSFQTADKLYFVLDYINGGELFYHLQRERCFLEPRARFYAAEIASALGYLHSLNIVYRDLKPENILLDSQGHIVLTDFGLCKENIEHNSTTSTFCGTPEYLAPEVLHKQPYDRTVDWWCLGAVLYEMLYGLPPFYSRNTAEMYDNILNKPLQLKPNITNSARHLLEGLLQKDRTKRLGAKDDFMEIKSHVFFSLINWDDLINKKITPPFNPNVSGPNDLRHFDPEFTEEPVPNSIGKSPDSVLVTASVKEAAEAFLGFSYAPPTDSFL

[3] = target: T1, Serine/threonine-protein kinase Sgk1 (Homo sapiens); conditions: at 1 µM
[4] = target: T2, Serine/threonine-protein kinase Sgk2 (Homo sapiens) (UniProt Q9HBY8); conditions: at 0.1 µM
T2 sequence (whole entry): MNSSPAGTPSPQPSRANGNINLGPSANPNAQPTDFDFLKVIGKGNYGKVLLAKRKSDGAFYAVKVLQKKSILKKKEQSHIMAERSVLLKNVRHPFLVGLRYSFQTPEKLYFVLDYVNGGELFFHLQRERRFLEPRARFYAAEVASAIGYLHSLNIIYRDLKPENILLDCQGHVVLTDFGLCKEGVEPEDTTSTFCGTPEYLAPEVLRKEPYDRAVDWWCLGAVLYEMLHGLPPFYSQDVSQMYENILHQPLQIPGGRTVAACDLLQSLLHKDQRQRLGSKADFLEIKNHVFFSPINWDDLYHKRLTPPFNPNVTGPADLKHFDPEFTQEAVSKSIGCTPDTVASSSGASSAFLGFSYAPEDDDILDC

[5] = target: T2, Serine/threonine-protein kinase Sgk2 (Homo sapiens); conditions: at 1 µM
[6] = target: T3, Serine/threonine-protein kinase Sgk3 (Homo sapiens) (UniProt Q96BR1); conditions: at 0.1 µM
T3 sequence (whole entry): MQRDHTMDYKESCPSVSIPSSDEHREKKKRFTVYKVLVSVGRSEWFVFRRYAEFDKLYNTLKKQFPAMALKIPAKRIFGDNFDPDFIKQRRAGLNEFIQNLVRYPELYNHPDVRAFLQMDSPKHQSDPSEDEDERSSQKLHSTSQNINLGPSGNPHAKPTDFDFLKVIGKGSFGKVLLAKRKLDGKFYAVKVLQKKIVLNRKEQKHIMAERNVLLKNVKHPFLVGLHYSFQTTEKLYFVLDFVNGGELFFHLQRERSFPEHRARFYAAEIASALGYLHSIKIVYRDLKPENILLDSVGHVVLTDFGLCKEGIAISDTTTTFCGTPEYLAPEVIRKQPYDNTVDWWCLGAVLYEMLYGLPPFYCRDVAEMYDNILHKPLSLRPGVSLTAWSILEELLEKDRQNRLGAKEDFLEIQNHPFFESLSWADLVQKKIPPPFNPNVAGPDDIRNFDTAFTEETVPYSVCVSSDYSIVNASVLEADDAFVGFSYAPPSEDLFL

[7] = target: T3, Serine/threonine-protein kinase Sgk3 (Homo sapiens); conditions: at 1 µM
[8] = target: 5'-AMP-activated protein kinase catalytic subunit alpha-1 (Homo sapiens) (UniProt Q13131); conditions: at 0.1 µM
Sequence of 5'-AMP-activated protein kinase catalytic subunit alpha-1 (Homo sapiens) (Q13131 whole entry, looked up): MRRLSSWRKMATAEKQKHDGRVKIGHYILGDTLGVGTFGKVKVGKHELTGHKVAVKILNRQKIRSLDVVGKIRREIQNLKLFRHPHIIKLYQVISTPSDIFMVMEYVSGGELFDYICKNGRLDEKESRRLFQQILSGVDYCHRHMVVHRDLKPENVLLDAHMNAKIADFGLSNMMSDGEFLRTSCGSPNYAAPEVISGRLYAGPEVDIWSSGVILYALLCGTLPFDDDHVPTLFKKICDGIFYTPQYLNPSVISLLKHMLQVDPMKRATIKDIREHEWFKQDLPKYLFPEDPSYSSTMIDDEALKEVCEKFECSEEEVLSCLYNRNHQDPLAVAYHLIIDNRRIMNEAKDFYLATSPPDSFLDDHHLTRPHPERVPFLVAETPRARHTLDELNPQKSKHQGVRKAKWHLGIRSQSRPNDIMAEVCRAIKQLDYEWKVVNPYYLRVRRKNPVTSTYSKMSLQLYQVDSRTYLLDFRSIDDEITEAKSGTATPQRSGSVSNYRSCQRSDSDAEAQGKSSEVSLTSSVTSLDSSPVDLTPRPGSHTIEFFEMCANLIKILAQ

[9] = target: 5'-AMP-activated protein kinase catalytic subunit alpha-1 (Homo sapiens) (UniProt Q13131); conditions: at 1 µM
[10] = target: 5'-AMP-activated protein kinase catalytic subunit alpha-2 (Homo sapiens) (UniProt P54646); conditions: at 0.1 µM
Sequence of 5'-AMP-activated protein kinase catalytic subunit alpha-2 (Homo sapiens) (P54646 whole entry, looked up): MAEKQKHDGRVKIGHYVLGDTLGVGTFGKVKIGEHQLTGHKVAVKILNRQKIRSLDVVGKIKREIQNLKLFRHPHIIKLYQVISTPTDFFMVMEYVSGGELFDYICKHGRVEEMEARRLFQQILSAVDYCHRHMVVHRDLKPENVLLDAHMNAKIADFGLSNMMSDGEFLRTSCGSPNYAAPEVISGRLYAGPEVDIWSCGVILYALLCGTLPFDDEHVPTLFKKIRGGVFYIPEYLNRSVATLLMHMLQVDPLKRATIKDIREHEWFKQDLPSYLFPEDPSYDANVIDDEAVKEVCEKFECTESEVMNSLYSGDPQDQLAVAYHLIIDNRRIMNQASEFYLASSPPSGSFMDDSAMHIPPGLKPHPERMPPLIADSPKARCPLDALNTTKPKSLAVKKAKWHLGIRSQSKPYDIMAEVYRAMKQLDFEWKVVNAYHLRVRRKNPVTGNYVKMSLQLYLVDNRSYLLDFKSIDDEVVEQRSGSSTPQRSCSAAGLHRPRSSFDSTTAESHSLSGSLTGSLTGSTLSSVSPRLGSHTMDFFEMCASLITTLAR

[11] = target: 5'-AMP-activated protein kinase catalytic subunit alpha-2 (Homo sapiens) (UniProt P54646); conditions: at 1 µM
[12] = target: T4, NUAK family SNF1-like kinase 1 (Homo sapiens) (UniProt O60285); conditions: at 0.1 µM
T4 sequence (whole entry): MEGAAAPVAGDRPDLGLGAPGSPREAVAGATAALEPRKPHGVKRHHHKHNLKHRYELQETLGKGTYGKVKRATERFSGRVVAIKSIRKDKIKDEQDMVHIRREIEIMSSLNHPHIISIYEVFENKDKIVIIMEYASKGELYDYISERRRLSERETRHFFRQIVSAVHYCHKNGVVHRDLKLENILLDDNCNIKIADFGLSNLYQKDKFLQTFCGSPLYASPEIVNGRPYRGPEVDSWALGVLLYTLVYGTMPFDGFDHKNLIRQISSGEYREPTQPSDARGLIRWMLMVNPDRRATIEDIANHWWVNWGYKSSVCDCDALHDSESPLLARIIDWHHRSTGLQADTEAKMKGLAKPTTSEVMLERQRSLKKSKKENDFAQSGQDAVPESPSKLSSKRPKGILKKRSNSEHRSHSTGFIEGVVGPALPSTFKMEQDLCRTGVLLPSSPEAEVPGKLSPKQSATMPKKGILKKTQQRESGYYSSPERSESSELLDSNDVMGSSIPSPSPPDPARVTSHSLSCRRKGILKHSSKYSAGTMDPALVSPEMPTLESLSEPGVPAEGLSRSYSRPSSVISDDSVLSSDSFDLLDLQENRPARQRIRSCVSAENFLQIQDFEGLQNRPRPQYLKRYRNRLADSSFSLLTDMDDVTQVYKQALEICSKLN

[13] = target: T4, NUAK family SNF1-like kinase 1 (Homo sapiens); conditions: at 1 µM
[14] = target: T5, Serine/threonine-protein kinase BRSK1 (Homo sapiens) (UniProt Q8TDC3); conditions: at 0.1 µM
T5 sequence (whole entry): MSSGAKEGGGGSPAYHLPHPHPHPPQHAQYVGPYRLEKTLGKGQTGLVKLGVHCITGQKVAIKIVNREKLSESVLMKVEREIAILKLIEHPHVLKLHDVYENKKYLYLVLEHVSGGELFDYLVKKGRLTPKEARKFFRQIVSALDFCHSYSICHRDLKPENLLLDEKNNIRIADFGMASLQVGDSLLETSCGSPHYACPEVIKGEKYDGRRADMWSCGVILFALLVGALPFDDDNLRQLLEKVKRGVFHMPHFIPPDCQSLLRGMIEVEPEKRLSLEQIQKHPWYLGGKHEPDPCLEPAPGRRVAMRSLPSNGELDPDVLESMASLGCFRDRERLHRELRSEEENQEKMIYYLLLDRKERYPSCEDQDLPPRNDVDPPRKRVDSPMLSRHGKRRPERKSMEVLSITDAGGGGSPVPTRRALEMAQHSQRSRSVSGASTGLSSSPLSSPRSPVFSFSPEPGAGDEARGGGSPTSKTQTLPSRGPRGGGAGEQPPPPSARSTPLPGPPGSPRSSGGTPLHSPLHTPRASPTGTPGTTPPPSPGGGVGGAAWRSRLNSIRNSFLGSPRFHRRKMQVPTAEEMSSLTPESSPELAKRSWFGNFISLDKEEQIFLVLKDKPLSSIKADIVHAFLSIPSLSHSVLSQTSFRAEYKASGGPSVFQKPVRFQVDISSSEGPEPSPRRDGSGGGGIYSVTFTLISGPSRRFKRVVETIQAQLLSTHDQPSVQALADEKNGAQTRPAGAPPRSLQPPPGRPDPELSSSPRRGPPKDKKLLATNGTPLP

[15] = target: T5, Serine/threonine-protein kinase BRSK1 (Homo sapiens); conditions: at 1 µM
[16] = target: T6, Serine/threonine-protein kinase BRSK2 (Homo sapiens) (UniProt Q8IWQ3); conditions: at 0.1 µM
T6 sequence (whole entry): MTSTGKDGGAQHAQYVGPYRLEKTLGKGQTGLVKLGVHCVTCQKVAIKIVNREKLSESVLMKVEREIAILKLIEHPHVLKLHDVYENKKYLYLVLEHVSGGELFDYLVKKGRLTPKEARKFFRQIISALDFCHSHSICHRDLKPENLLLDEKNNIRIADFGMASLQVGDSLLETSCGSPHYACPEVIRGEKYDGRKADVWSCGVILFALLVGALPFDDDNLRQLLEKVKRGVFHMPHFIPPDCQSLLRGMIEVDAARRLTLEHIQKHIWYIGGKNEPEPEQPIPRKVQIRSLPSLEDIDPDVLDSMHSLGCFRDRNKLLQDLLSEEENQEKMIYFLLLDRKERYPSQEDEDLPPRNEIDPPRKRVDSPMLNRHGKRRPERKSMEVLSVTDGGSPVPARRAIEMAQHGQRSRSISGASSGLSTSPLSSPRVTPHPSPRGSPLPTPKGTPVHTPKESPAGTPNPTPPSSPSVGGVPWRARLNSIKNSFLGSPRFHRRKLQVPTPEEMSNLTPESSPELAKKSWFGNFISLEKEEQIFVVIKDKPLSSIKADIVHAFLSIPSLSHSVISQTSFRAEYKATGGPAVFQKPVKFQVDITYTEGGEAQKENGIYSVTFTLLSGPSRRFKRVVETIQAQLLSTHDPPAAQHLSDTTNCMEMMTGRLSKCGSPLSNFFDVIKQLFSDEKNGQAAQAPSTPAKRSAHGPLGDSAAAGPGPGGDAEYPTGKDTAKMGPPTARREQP

[17] = target: T6, Serine/threonine-protein kinase BRSK2 (Homo sapiens); conditions: at 1 µM
[18] = target: Calcium/calmodulin-dependent protein kinase type 1D (Homo sapiens) (UniProt Q8IU85); conditions: at 0.1 µM
Sequence of Calcium/calmodulin-dependent protein kinase type 1D (Homo sapiens) (Q8IU85 whole entry, looked up): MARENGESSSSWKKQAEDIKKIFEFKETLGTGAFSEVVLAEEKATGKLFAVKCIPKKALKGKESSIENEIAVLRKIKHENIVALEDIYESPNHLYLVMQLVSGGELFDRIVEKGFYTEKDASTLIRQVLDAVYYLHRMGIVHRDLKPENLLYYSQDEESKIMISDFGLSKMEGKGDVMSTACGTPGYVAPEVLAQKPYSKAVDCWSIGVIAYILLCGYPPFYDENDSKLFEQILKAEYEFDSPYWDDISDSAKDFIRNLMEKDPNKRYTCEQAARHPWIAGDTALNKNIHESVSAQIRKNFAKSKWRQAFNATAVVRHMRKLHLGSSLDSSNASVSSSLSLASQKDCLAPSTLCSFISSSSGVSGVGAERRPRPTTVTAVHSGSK

[19] = target: Calcium/calmodulin-dependent protein kinase type 1D (Homo sapiens) (UniProt Q8IU85); conditions: at 1 µM
[20] = target: Calcium/calmodulin-dependent protein kinase type II subunit alpha (Homo sapiens) (UniProt Q9UQM7); conditions: at 0.1 µM;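 note: reported values are averages (mean inhibition of CAMK2A)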
Sequence of Calcium/calmodulin-dependent protein kinase type II subunit alpha (Homo sapiens) (Q9UQM7 whole entry): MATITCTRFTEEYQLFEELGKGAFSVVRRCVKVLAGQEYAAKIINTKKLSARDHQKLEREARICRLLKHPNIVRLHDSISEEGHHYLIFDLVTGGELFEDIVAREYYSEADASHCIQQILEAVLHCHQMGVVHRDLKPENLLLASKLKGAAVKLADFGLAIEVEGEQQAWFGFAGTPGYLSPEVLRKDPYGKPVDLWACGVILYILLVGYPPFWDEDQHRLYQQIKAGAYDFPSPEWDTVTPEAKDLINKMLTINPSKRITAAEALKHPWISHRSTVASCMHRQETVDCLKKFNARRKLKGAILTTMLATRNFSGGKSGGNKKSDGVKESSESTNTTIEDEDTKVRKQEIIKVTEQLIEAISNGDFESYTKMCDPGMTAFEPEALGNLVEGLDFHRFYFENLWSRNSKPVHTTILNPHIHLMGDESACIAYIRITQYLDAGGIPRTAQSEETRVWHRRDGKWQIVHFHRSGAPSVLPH

Sequence of Ribosomal protein S6 kinase alpha-6 (Homo sapiens) (Q9UK32 whole entry): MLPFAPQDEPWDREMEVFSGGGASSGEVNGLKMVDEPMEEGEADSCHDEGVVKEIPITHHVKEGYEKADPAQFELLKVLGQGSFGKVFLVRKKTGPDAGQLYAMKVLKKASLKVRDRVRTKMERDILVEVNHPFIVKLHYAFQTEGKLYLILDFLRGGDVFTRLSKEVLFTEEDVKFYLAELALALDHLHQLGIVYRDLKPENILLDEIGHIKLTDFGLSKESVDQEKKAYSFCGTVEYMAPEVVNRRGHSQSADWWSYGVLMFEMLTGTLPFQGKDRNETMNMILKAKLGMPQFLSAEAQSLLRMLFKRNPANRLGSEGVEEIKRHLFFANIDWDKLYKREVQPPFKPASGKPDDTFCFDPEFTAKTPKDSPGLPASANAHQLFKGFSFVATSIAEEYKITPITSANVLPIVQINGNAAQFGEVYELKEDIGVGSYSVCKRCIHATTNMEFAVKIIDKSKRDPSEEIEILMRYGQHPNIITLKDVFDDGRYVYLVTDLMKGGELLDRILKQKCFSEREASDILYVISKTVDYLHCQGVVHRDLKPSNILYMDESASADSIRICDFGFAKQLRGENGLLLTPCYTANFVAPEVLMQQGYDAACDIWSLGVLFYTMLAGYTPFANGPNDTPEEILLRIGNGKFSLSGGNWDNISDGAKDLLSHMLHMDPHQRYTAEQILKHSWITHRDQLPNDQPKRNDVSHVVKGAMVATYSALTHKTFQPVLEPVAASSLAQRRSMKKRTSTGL

Compound	inhibition [1] [%]	inhibition [2] [%]	inhibition [3] [%]	inhibition [4] [%]	inhibition [5] [%]	inhibition [6] [%]	inhibition [7] [%]	inhibition [8] [%]	inhibition [9] [%]	inhibition [10] [%]	inhibition [11] [%]	inhibition [12] [%]	inhibition [13] [%]	inhibition [14] [%]	inhibition [15] [%]	inhibition [16] [%]	inhibition [17] [%]	inhibition [18] [%]	inhibition [19] [%]	inhibition [20] [%]
COc1cc2ncn(-c3cc(OCc4cccs4)c(C(N)=O)s3)c2cc1OC	9.08	5.73	8.78	4.34	10.6	5.06	6.9	3.16	12.8	3.12	5.5	20.1	63.2	9	50	16.6	60.6	0.15	0.12	2.87
O=C1NC(=O)C(c2cccc(Cl)c2)=C1Nc1ccc(Cl)c(C(=O)O)c1	3.09	3.35	8.21	0.84	3.07	2.77	4.64	3.69	3.89	-0.69	-4.09	-9.56	3.08	-0.75	0.27	1.73	2.47	-1.22	-0.07	3.4
N#Cc1ccc(Oc2nccc(-c3c(-c4ccc(F)cc4)ncn3C3CCNCC3)n2)cc1	0.97	2.45	2.02	7.44	3.86	2.02	3.62	2.27	3.89	3.09	3.23	-1.37	0.67	-2.05	0.23	0.71	2.75	0.44	0.96	2.95
NS(=O)(=O)c1ccc(N/N=C2\C(=O)Nc3ccc(-c4cnco4)cc32)cc1	5.02	1.68	10.2	1.11	3.35	1.34	5.76	3.38	15.9	5.38	11.8	5.26	35.2	2.76	14.5	3.56	23.8	-0.53	2.62	0.21
C[C@@H](Oc1cc(-n2cnc3ccc(OC4CCN(C)CC4)cc32)sc1C(N)=O)c1ccccc1Cl	40.4	1.16	1.49	2.92	1.45	3.29	2.26	5.35	21.6	5.98	9.02	22	66.8	27.6	58	37.9	70.8	-0.95	3.84	2.57
Cc1ccc(C(=O)NC(C)C)cc1-c1ccc(C(=O)NCC2CC2)cc1	0.59	0.01	-0.09	-3.55	-7.09	-5.05	-2.17	-1.19	-1.42	-0.98	-5.48	3.9	3.92	1.12	-1.28	0.51	1.61	-1.04	0.57	-4.62
FC(F)(F)c1cccc(Nc2nccc(-c3cnn4nc(-c5ccccc5)ccc34)n2)c1	0.82	2.37	2.67	1.96	1.95	2.7	1.72	1.9	1.87	-0.41	2.89	-0.22	4.2	-0.11	4.72	1.87	2.68	0.17	0.28	0.97
COc1cc(Nc2ncc3c(C)nc(-c4cccc(C(F)(F)F)c4)n3n2)cc(OC)c1OC	29.1	3.85	8.66	-1.55	6.37	5.08	8.49	6.54	39.2	5.38	25	35.4	65.3	4.57	7.57	5.62	9.19	-1.94	-0.82	2.25
